# Screens: PubChem, National Center for Advancing Translational Sciences (NCATS)
# Only some compounds are listed: those with a hit (about 3.2% of all), similar ones and a draw of the others.
# USP2a inh – blocks human ubiquitin-specific protease USP2a. AID 463254. Potency, µM (titrated, usually from 38.3 µM), usual class: inhibitors. USP2 core, Ub-CHOP2 coupled fluorogenic reporter, 485/531. O75604. 330,000 tested, 0.01% active
#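 Deubiquitinase activity read as fluorescence (485/531 nm) after Ub-CHOP2 cleavage activates the enterokinase reporter on its substrate; USP2 core 10nM, Ub-CHOP2 and substrate 25nM each, 30min compound preincubation then 60min RT; data normalized to NEM, curves fitted.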
# USP1-UAF1 inh – inhibitors of human USP1/UAF1 deubiquitinase. AID 743255. recombinant USP1/UAF1, Ub-Rhodamine cleavage fluorescence. 390,000 tested, 0.23% active. O94782. Potency, µM (doses to about 57.1 µM), usual class: inhibitors; also: nearly all actives have a fitted effect of over 60% in size
#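 Step one: compound is pinned into 1nM USP1/UAF1 in HEPES pH 7.8 buffer with TCEP. Step two: 15 min room-temperature incubation. Step three: Ub-Rho (150nM final) starts cleavage, tracked by fluorescence over six one-minute reads.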
# FBPA coupling cs – coupling enzyme interference in Giardia aldolase counter-screen | coupling enzyme system counterscreen, AmpLite Red fluorescence | 290,000 tested, 0.67% active | activity change, negative = inhibition, % at 58.2 µM, hits read low; in the data active = activity change below about -30%
#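 Counterscreen of the coupled detection system alone, without aldolase: glyceraldehyde-3-phosphate coupling enzymes plus AmpLite Red readout. Compounds at 57.5 uM final, 10 min RT preincubation, 20 min RT reaction, fluorescence 525/598 nm.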
# PLK1 PBD block – inhibitors of human PLK1 polo-box domain binding | P53350 | Potency, µM, usual class: inhibitors | 360,000 tested, 2.8% active | AID 720504 | Plk1 PBD binding of FITC phosphopeptide, fluorescence polarization; also: series mostly up to about 57 µM; nearly all actives have a fitted effect of over 65% in size
# GALK inh – inhibitors of human galactokinase; Purified GALK, Kinase-Glo residual ATP luminescence; Potency, µM (doses to about 57.5 µM), most hits filed as inhibitors; 270,000 tested, 0.007% active; AID 1868
# Target sequence (P51570 whole entry, looked up): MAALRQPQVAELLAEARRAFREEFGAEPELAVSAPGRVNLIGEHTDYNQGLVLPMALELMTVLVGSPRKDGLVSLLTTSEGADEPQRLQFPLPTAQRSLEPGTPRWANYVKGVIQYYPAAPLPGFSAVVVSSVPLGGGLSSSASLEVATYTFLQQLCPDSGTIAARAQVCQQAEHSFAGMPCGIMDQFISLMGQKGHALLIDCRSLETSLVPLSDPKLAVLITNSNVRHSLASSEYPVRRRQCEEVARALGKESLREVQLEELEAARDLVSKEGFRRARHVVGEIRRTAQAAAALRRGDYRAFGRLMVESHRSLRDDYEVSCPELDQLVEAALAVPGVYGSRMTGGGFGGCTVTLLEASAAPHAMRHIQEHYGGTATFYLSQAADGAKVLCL
#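 5 nM enzyme, 35 uM ATP, 100 uM galactose, 20 mM HEPES pH8.0, 5 mM MgCl2; 1 h RT; residual ATP by Kinase-Glo Plus luminescence, qHTS format.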
# VDR inhibitor – blocks the human vitamin D receptor; P11473; VDR-SRC2-3 peptide fluorescence polarization, 2 h; Potency, µM, usual class: inhibitors; 400,000 tested, 0.93% active; AID 504847
#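 Inhibition of the VDR/SRC2-3 peptide interaction is quantified by fluorescence polarization. Compounds (23 nl, pintool) incubate with the reagents for 2 hours at ambient room temperature.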
# Numbers stand for hits; 0 = inactive; ? = inconclusive; - = not tested or not shown; ! = a repeat was not active. Unless noted, calls follow the shape of the dose curve; as a rule, active = well fitted curve in the direction sought with a large enough effect; inconclusive = small, poorly fitted or top-dose-only effect, or another doubt; inactive = no such curve, though single readings can be large; an effect the other way counts as inactive or inconclusive.
SMILES,USP2a inh,USP1-UAF1 inh,FBPA coupling cs,PLK1 PBD block,GALK inh,VDR inhibitor
CSc1sccc1/C=C(/C#N)C(=O)c1ccco1,0,0,0,0.84µM,0,?
CCOC(=O)c1c(NC(=O)CSc2nnc(-c3c[nH]c4ccccc34)n2CCOC)sc2c1CCCCC2,0,0,0,0,-,0
COc1cc(NC(=O)c2ccco2)c(OC)cc1NC(=O)Nc1ccc(Cl)cc1,0,0,0,0,0,0
O=C(O)Cn1c2ccccc2c2ccccc21,0,0,0,0,0,0
COCCn1cnc2c1c(=O)n(CC(=O)NC1CCCCC1)c(=O)n2Cc1ccccc1,-,0,-,0,-,-
O=C(NCc1ccccc1Cl)C1CCN(S(=O)(=O)c2ccc(N3CCCC3=O)cc2)CC1,0,0,-,11.9µM,0,?
CC(=O)NN1C(=O)/C(=C\c2ccc(Br)o2)SC1=S,0,0,0,?,-,0
C/C(=N\NC(=O)c1csc(C)c1C)c1ccc(Cl)s1,0,0,0,24µM,0,0
CCCCC[C@H](O)/C=C/C1C(=O)C=C[C@H]1C/C=C\CCCC(=O)OC (some centres undefined),-,?,-,0,-,25µM
COc1ccc(OCc2nnnn2-c2ccccc2)cc1,0,0,0,0,0,0
C=CCn1c(SCCN2CCOCC2)nc2c1c(=O)[nH]c(=O)n2C,0,0,0,0,0,0
CC(C)[C@H]1CN=C2N(C[C@H](C)NC(=O)CCC3CCCCC3)[C@H](Cc3ccc(O)cc3)CN21,0,0,0,13µM,0,0
COc1ccc(C2CC(=O)N3CN(C4CCCCC4)CSC3=C2C#N)cc1 (centres undefined),-,?,-,-,-,45µM
O=C1C(=O)N(CNc2cccnc2)c2ccccc21,0,0,-37,0,0,0
Oc1ccccc1-c1nc2c3ccccc3c3ccccc3c2[nH]1,0,0,-47,0,0,0
COC/C=C/C1=CC2=CC(=O)C(C)(OC(=O)c3cnc4ccccc4n3)C(=O)C2=CN1CCCCO (centres undefined),0,?,-31.7!,0,0,0
C=CC[C@]12C=C(OC)C(=O)C(OC)=C1O[C@@H](c1ccc3c(c1)OCO3)[C@H]2C,-,0,-,0,-,0
CCCCNC(=O)/C(=C\c1ccc([N+](=O)[O-])o1)NC(=O)c1ccccc1,0,0,0,21µM,0,0
O=[N+]([O-])c1ccc(C(=S)N2CCN(c3ccc(F)cc3)CC2)cc1,0,0,0,15µM,0,79µM
O=C(Nc1ccccc1C(=O)O)c1ccccc1,0,0,0,0,0,0
CC(=NCCc1ccccc1)C1=C(O)CCC1=O,0,0,0,0,0,0
Nc1nnc(SCCOc2cccc(Br)c2)s1,0,0,-,0,0,0
Cn1c(C(=O)N2CCN(c3ncccn3)CC2)cc2c(=O)n(C)c3ccccc3c21,0,?,-45.4,0,0,0
COc1ccc(OC)c(CCNC(=O)c2ccc3c(c2)N(Cc2ccc(C)cc2)CCS3)c1,-,0,-,-,-,0
O=[N+]([O-])c1ccc(S(=O)(=O)NN=Cc2ccc(Cl)c(Cl)c2)cc1,-,0,-,11µM,-,50µM
SMILES,USP2a inh,USP1-UAF1 inh,FBPA coupling cs,PLK1 PBD block,GALK inh,VDR inhibitor
CCc1ccc(C(=O)/C=C/c2cnn(C)c2C)s1,0,0,0,0,0,0
COc1ccc(Cn2ccc3nc(C)c(C(=O)N4CCN(c5cccc(OC)c5)CC4)cc3c2=O)cc1,-,0,-,-,-,0
CCOc1ccc(N2C(=O)C(Cl)=C(N3CCOCC3)C2=O)cc1,0,0,0,0,0,28.2µM
C=CC(C1=CC(=O)C=CC1=O)c1ccccc1 (centres undefined),-,-,0,-,-,35µM
COCCNc1nnc(SCC(=O)NNC(=O)c2ccccc2)s1,0,0,0,27µM,0,0
CC(=O)NC(CC(=O)OCC(=O)N1c2ccccc2NC(=O)C1(C)C)c1ccccc1 (centres undefined),0,0,-,0,-,0
CN(C)CCOC(=O)/C(=C/c1cn(C)c2ccccc12)NC(=O)c1ccccc1,0,0,0,0,0,0
N/C(=N\O)c1ccc(NC(=O)c2ccc(Br)o2)cc1,0,0,0,15µM,0,?
COc1ccccc1NS(=O)(=O)c1cc(NC(=O)c2ccncc2)ccc1N1CCOCC1,0,0,0,13µM,0,0
CCc1ccc(N(CC(=O)NCc2ccc3c(c2)OCO3)C(=O)c2csnn2)cc1,0,0,0,0,0,0
CCOC(=O)Cc1csc(NC(=O)Nc2ccc(OC(F)(F)F)cc2)n1,0,0,0,0,0,0
CCOc1cc(N2CCOCC2)c(OCC)cc1NC(=O)CSc1cccc[n+]1[O-],0,?,-33,0,0,0
CC(C)=CCC/C(C)=C/C(N)=O,0,0,0,0,0,0
CCOC(=O)C(Cc1ccccc1)NC(=O)CCc1nnc2ccc(N3CCCCC3)nn12 (centres undefined),0,0,-,0,0,0
O=C(O)C1CCCCC1C(=O)Nc1ccc2c(c1)OCO2 (centres undefined),0,0,0,0,0,0
Cc1cc(C)c(-c2c(O)c3cnn(-c4ccccc4)c3[nH]c2=O)c(C)c1,0,0,0,0,-,0
O=C1CCCCN1CC(=O)N1CCCC(Nc2ccc(F)c(F)c2)C1 (centres undefined),0,0,0,21µM,0,?
N#Cc1c(N(CCO)CCO)nc(N)c2c(N)nc3c(c12)CC(=O)N3CC1CCCO1 (centres undefined),0,0,-38.3,0,0,0
COc1cc2c(C#N)c(N3CCc4ccccc4C3)nc(N)c2c(N)n1,0,0,-49,0,0,0
Cc1nc(NC(=S)NC(=O)c2cncc(Br)c2)ccc1Br,0,0,0,21µM,0,?
COc1ccccc1-c1cc2nc(NCCc3ccc(S(N)(=O)=O)cc3)ccn2n1,-,-,-,0,-,-
Cc1ccc(S(=O)(=O)N2CCN(C(=O)c3ccc4nc[nH]c4c3)CC2)cc1,0,0,-,0,-,0
O=C(CCNC(=O)c1ccccc1Cl)Nc1nc2ccccc2s1,0,0,0,0,0,0
Cc1ccc(NC(=O)CN(C)Cc2c(O)ccc3ccccc23)cc1,0,0,0,3.8µM,0,79µM
NC(CS)C(=O)O (centres undefined),-,-,-,-,-,45µM
COc1ccc(CNC(=O)COC(=O)CC(NC(N)=O)c2ccc(Cl)cc2)cc1OC (centres undefined),0,0,-,0,-,0
CC(C)(C)NC(=O)NC(=O)CSc1nnc(-c2ccccc2F)n1N,0,0,0,0,0,0
O=C(OCC(=O)N1CCN(c2ccccc2)CC1)c1cccc([N+](=O)[O-])c1,0,0,-,0,-,0
O=C(CCN1CCC2CCC(C2)C1)c1ccc(F)cc1 (centres undefined),-,0,-,8.4µM,-,?
